Sampled rows, rich in hits. Any-hit rate of the full collection: about 32%.
PostGolgi yeast – phenotypic screen on post-Golgi transport, primary screen. inhibition, % at 10 µM. post-Golgi transport phenotypic cell assay. 98,000 compounds, 0.9% hits;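 also: yeast cells grown in 1536-well plates; yeast grown about 18 h at 30C before absorbance read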
CYP2C9 inhib – blockers of cytochrome P450 2C9 activity – biochemical, luminescence, ADME assay, primary screen; inhibition, % at 5 µM; CYP2C9 Supersomes, luciferin-H conversion; P11712; 96,000 compounds, 20% hits;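 active = blocking of liver enzyme CYP2C9 beyond about 50% at 5 µM, limit read from the data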
CYP2C19 activ – human CYP2C19 activators, primary screen, biochemical, luminescence; Cytochrome P450 2C19 (Homo sapiens), P33261; recombinant CYP2C19, luciferin-H EGE luminescence; active compounds read high; 0 = fully inhibited enzyme, 1 = untreated enzyme; activation factor at 5 µM; 96,000 tested, under 10 active; AID 1025, 2008;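 active = activation factor of at least 2 at 5 µM in the primary screen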;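 also: 0 = wells with 2.5 mM tranylcypromine and 1 = vehicle-only wells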
Target sequence (P33261 whole entry, looked up): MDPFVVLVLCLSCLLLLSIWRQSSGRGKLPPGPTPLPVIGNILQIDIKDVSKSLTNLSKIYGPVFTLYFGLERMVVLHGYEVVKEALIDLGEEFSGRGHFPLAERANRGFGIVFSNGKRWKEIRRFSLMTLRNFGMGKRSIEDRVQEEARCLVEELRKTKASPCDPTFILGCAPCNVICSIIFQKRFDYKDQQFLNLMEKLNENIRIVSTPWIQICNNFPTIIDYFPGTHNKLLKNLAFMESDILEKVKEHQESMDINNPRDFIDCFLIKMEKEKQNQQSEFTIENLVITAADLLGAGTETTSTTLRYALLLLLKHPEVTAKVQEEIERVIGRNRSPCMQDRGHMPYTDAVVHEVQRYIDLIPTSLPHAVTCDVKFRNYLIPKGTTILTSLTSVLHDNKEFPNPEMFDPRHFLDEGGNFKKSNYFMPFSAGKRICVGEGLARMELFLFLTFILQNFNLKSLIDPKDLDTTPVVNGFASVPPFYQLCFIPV
PostGolgi ctrl – growth inhibition of yeast control strain, primary screen, counter-screen for post-Golgi transport modulator project. AID 738, 2007. 98,000 compounds, 5% hits. inhibition, % at 10 µM. efflux-deficient yeast background strain, growth absorbance A615, 16 h
CYP2C9 activ – human CYP2C9 activators, primary screen, biochemical, luminescence | recombinant CYP2C9, luciferin-H conversion; active compounds read high; factor 1 = untreated enzyme, 0 = blocked | activation factor at 5 µM | AID 1024, 2008 | 96,000 compounds, 1.4% hits | Cytochrome P450 2C9 (Homo sapiens), P11712;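 active = activation factor of 2 or more for CYP2C9 at a 5 µM dose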;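 also: 0 = sulfaphenazole-blocked wells and 1 = vehicle-only wells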
CYP2C19 inhib – blockers of cytochrome P450 2C19 activity – biochemical, luminescence, ADME assay, primary screen. 96,000 compounds, 21% hits. CYP2C19 Supersomes, luciferin-H EGE luminescence, 30 min. inhibition, % at 5 µM. P33261. AID 778, 2007;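 active = CYP2C19 inhibition above a set limit at 5 µM in the primary screen, cut at about 50% in these data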;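 also: plate controls were negative control wells for no effect and 2.5 mM tranylcypromine positive control for full effect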
Numbers without * were called inactive; · = not tested or not shown. Rule as the data show it, unless noted: active = inhibition above about 30%; inactive = the rest.

SMILES	PostGolgi yeast	CYP2C9 inhib	CYP2C19 activ	PostGolgi ctrl	CYP2C9 activ	CYP2C19 inhib
CCOC(=O)c1cnn(-c2ccccc2)c1-n1cccc1	-7.7	27.4	0.4	8.6	0.7	55.3*
CCOC(=O)c1c(CN2CCCCC2C)oc2ccc(OC)cc12 (stereo not drawn)	30.5*	3.7	0.9	-0.6	1	8.0
COc1c(F)c(F)c(C(=O)Nc2ccccc2N2CCN(C(C)=O)CC2)c(F)c1F	-3.0	7.3	0.9	-15.1	0.9	9.2
COc1cccc(NC(=O)Cn2c(=O)n(CCCC(=O)NCc3ccco3)c(=O)c3ccccc32)c1	14.5	18.0	0.7	-12.9	0.8	30.0
COCCn1c(N2CCN(c3ccc(OC)cc3)CC2)nc2c1c(=O)n(C)c(=O)n2C	2.6	59.2*	1.1	1.0	0.4	-5.7
CCCNC(=O)C(NS(=O)(=O)c1ccc2c(c1)c(=O)n(C)c(=O)n2C)c1ccccc1 (stereo not drawn)	-2.2	20.5	0.8	15.7	0.8	16.7
O=C(CCN1CCN(CC(=O)Nc2ccccc2F)CC1)Nc1ccccc1F	-4.2	43.0	0.3	9.7	0.6	74.1*
O=C(CN1C(=O)NC2(CCCCCCC2)C1=O)NCc1ccc2c(c1)OCO2	1.9	22.7	1	1.3	0.8	4.7
CCOC(=O)c1ccc(NS(=O)(=O)c2cc(-c3nnnn3C(C)C)ccc2OC)cc1	-3.6	91.3*	0.1	0.1	0.1	90.5*
CCOc1ccc2nc3c(cc2c1)CN(CCOC)C(=NCCOC)S3	1.9	3.8	1	13.1	1	3.4
CCCn1c(N)c(C(=O)CN2CCN(S(=O)(=O)c3cccs3)CC2)c(=O)[nH]c1=O	1.1	12.1	0.9	0.7	0.9	10.4
Cc1ccc(-c2noc(CN3CCCCC3)n2)cc1	-2.8	-26.5	0.6	0.5	1.3	37.7
Cc1ccc(Cl)cc1N1CCN(C(=O)Cc2cn(C)c3ccccc23)CC1	0.8	-26.4	0.5	9.6	1.3	52.8*
CCOc1ccc(-c2nc(CSc3nnc(C)s3)cs2)cc1OC	-11.5	10.1	0.8	11.8	0.9	22.0
CCCC(c1nnnn1Cc1ccco1)N1CCN(c2cc(Cl)ccc2C)CC1 (stereo not drawn)	2.6	59.6*	0.6	16.3	0.4	41.9
COc1ccccc1C(=O)Nc1ccc(N2CCN(Cc3ccccc3)CC2)cc1	7.9	-145.3	0.9	5.2	2.5*	7.1
CSc1ccc(NC(=O)NCCN2CCc3ccccc3C2)cc1	-2.4	15.2	0.7	8.2	0.8	34.1
COC(=O)c1cc2sccc2n1CC(=O)Nc1cccc(SC)c1	1.6	12.0	1	9.7	0.9	1.3
N#C/C(=C\c1cn[nH]c1-c1ccccc1)C(=O)NC1CCCCCC1	-5.6	-97.7	1	10.7	2*	-3.0
CN(CCO)c1c2c(nc3cc(-c4cccc(F)c4)nn13)CCCC2	-4.2	55.9*	0.7	47.1*	0.4	32.3
COc1cccc(Nc2nc(-c3ccc(O)cc3)cs2)c1	-0.6	82.1*	0.5	23.5	0.2	48.7
CCN(CC)C(=O)CSc1nc2c(sc(=S)n2-c2ccccc2)c(=O)n1Cc1ccco1	5.4	67.4*	0.5	9.5	0.3	49.3
CCOC(=O)CSc1nc2c(sc(=S)n2Cc2ccco2)c(=O)n1-c1ccc(F)cc1	3.2	71.7*	0.4	17.0	0.3	55.7*
COc1cccc(C(=O)OCc2ccccc2C#N)c1O	-4.7	75.9*	0.1	6.0	0.2	92.4*
O=C(O)C1CCCN(S(=O)(=O)c2ccc(Br)cc2)C1 (stereo not drawn)	7.6	-22.6	1.1	-6.7	1.2	-12.6
SMILES	PostGolgi yeast	CYP2C9 inhib	CYP2C19 activ	PostGolgi ctrl	CYP2C9 activ	CYP2C19 inhib
CC(C)c1nc(=S)c2ccccc2[nH]1	6.8	52.7*	0.4	12.2	0.5	62.7*
CC(C)Sc1nnc(Nc2ccccc2)s1	-16.9	59.2*	0.3	2.4	0.4	68.8*
COC(=O)c1cc2ccsc2n1CC(=O)N(C)C1CCCCC1	-4.2	12.0	0.7	8.2	0.9	33.3
Cc1cccc(-c2cc3nc(C)cc(NCCCN(C)C)n3n2)c1	21.0	-17.8	1.2	12.0	1.2	-17.7
CCOC(=O)N1CCN(C(=O)c2ccccc2NC(=O)COc2ccccc2C)CC1	-2.6	56.4*	0.3	0.0	0.4	65.3*
COc1c2ccoc2nc2c(OC)cccc12	-3.0	-5.2	0.9	14.4	1.1	6.0
CN(C)CCNC(=O)CN1C(=O)COc2ccc(C(C)(C)C)cc21	-1.2	-2.5	1.1	-1.0	1	-6.6
O=C(NCCc1ccccc1)C1CCN(S(=O)(=O)c2cccc3nsnc23)CC1	-1.1	-103.6	0.8	13.6	2*	20.8
CCc1cccc(NC(=O)Cn2ncn3c(cc4ccccc43)c2=O)c1	-8.3	15.9	1	-6.4	0.8	-2.4
COc1ccccc1CNC(=O)COC(=O)c1ccc(S(=O)(=O)N2CCCC2)cc1	-11.0	25.3	0.8	12.4	0.7	15.8
Cc1sc2ncn(CC(=O)OC(C)C)c(=O)c2c1C	1.9	41.0	0.3	8.5	0.6	67.2*
Cn1c(N)c(C(=O)COC(=O)C2CCCCC2)c(=O)n(C)c1=O	20.3	-3.7	0.9	-6.6	1	10.6
O=C(c1ccco1)n1nc(-c2ccccc2)nc1NCc1ccco1	15.6	-8.7	1	8.9	1.1	-3.6
Cn1c(C(=O)OCC(=O)NCCc2ccccc2)cc2sccc21	9.0	69.4*	0.7	9.9	0.3	32.2
COc1cccc(/C=N/n2c(SC)nnc2-c2ccccc2)c1OC	-22.2	90.8*	0.1	22.0	0.1	91.4*
CC1CCCC(C)N1C(=O)Cn1c(SCC(=O)NCc2ccc3c(c2)OCO3)nc2ccccc21 (stereo not drawn)	-0.2	90.1*	0.4	15.8	0.1	63.7*
O=c1cc(CSc2nnc(-c3cccs3)n2Cc2ccccc2)nc2sc3ccccc3n12	1.8	95.4*	0.1	26.1	0	93.0*
Cc1ccc(C)c(OCCCCn2cnc3ccccc3c2=O)c1	-0.7	-4.4	0.7	5.0	1	30.6
CC(C)CCN1C(=O)CCC1(C)C(=O)NC1CCCCCCC1 (stereo not drawn)	3.0	13.4	0.7	4.7	0.9	26.6
Cc1cc(=O)n2nc(N3CCCC(C(=O)N4CCN(c5ccccc5)CC4)C3)sc2n1 (stereo not drawn)	-0.5	14.4	0.7	3.5	0.9	28.5
Cc1cc(Cl)c(S(=O)(=O)N2CCCCCC2)cc1OCC(=O)NC1CCCCC1	3.6	89.3*	0.1	17.9	0.1	89.9*
Cc1cc2ccccc2nc1SCC(=O)N1CCCC1	-7.2	-21.6	0.7	7.9	1.2	33.1
CCCC(=O)Nc1ccc2c(c1)nc(CN1CCN(C(C)=O)CC1)n2C	4.2	-3.1	1	31.3*	1	4.8
CCS(=O)(=O)n1nc(-c2ccccc2)nc1NCc1ccco1	16.9	·	·	10.6	·	·
CN1C(=O)c2cccc(NC(=O)C3CCCCC3)c2C1=O	-7.6	43.1	0.3	4.8	0.6	73.5*
